PubChem BioAssay (EPA / NIEHS)
Inconclusive results are not listed. Active and inactive are the calls of the source. Rule for the calls: active = hit-call score of the fitted dose curve at least 0.9, where 1 is the maximum; inconclusive = response in the unintended direction; inactive = score below 0.9.

System: not listed separately
Assay: TOX21_p53_BLA_p5_viability: Viability Assessment in the Tox21 HCT-116 p53 Agonism Beta-lactamase Assay, Phase 5 (AID 2283600)
Procedure, shortened: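 4000 cells/well; 5 h pre-incubation; DMSO compounds pin-transferred, 217-fold dilution; 16 h, 37C/5% CO2; CCF4-AM 2 h RT; CellTiter-Glo 30 min RT; luminescence.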

Row | Compound | outcome
1 | C[Si](NC1CCCCC1)(NC1CCCCC1)NC1CCCCC1 | inactive
2 | CC(C[N+](C)(C)C)OC(N)=O (stereo not given) | inactive
3 | CC(C)NNC(=O)c1ccncc1 | inactive
4 | CC(O)C(CO)C(C)O (stereo not given) | inactive
5 | Cc1ccc2c(n1)Oc1ccc(C(C)C(=O)OCC(=O)N(C)C)cc1C2 (stereo not given) | inactive
6 | C=C[C@]1(C)C[C@@H](OC(=O)CSC(C)(C)CNC(=O)[C@H](N)C(C)C)[C@]2(C)[C@H](C)CC[C@]3(CCC(=O)[C@H]32)[C@@H](C)[C@@H]1O | inactive
7 | O=C(O)CCCCCCCCCCCBr | inactive
8 | OCCCNc1ccccc1 | inactive
9 | CNCCCCOc1ccccc1Cc1ccccc1 | inactive
10 | OC(CCN1CCCC1)(c1ccccc1)C1CCCCC1 (stereo not given) | inactive
11 | CN(C/C=C/C#CC(C)(C)C)Cc1cccc2ccccc12 | inactive
12 | O=C[C@H](O)[C@@H](O)[C@@H](O)[C@H](O)CO | inactive
13 | CC/C=C\C/C=C\C/C=C\C/C=C\C/C=C\CCCC(=O)O | inactive
14 | Nc1ccc(N=Nc2ccccc2)c(N)c1 | inactive
15 | COC(=O)c1ccc(C(=O)O)cc1 | inactive
16 | COc1cc2[nH]c(C)c(CCN3CCN(c4ccccc4)CC3)c2cc1OC | inactive
17 | COc1cc2c(cc1OC)-c1cc3ccc(OC)c(OC)c3c[n+]1CC2 | inactive
18 | C1=CC2C3C=CC(C3)C2C1 (stereo not given) (tested in a mixture with another compound) | inactive
19 | OC(CN1CCC(Cc2ccc(F)cc2)CC1)c1ccc(Cl)cc1 (stereo not given) | inactive
20 | O=C(O)CCCCCC(=O)O | inactive

Row | Compound | outcome
21 | C[S+](C)CCC(N)C(=O)O (stereo not given) | inactive
22 | COc1cc(C)nc(-n2nc(C)cc2OC)n1 | inactive
23 | CN(C(=O)CCCOc1ccc2[nH]c(=O)ccc2c1)C1CCCCC1 | inactive
24 | CCN(CC)c1ccc2c(-c3ccc(S(=O)(=O)O)cc3S(=O)(=O)[O-])c3ccc(=[N+](CC)CC)cc-3oc2c1 | inactive
25 | Cc1cc(C(C)(C)C)c(O)c(C)c1Cn1c(=O)n(Cc2c(C)cc(C(C)(C)C)c(O)c2C)c(=O)n(Cc2c(C)cc(C(C)(C)C)c(O)c2C)c1=O | inactive
26 | Cc1nnc(C(C)C)n1C1C[C@H]2CC[C@@H](C1)N2CC[C@@H](NC(=O)C1CCC(F)(F)CC1)c1ccccc1 (stereo not given in full) | inactive
27 | Cc1nc2ccccn2c(=O)c1CCN1CCC(C(=O)c2ccc(F)cc2)CC1 | inactive
28 | CO[C@H]1/C=C/O[C@@]2(C)Oc3c(C)c(O)c4c(O)c(c5c(c4c3C2=O)=NC2(CCN(CC(C)C)CC2)N=5)NC(=O)/C(C)=C\C=C\[C@H](C)[C@H](O)[C@@H](C)[C@@H](O)[C@@H](C)[C@H](OC(C)=O)[C@@H]1C | inactive
29 | CCCCCCCCS(=O)(=O)Cl | inactive
30 | CNC(=O)CN(CCN(CCN(CC(=O)[O-])CC(=O)NC)CC(=O)[O-])CC(=O)[O-].O.[Gd+3] | inactive
31 | C[N+]1(C)CCC(=C(c2ccccc2)c2ccccc2)CC1 | inactive
32 | CN[C@@H]1[C@H](O)[C@H](NC)[C@H]2O[C@@]3(O)C(=O)C[C@@H](C)O[C@H]3O[C@@H]2[C@H]1O | inactive
33 | CC(C)(C(=O)O)c1ccc(C(O)CCCN2CCC(C(O)(c3ccccc3)c3ccccc3)CC2)cc1 (stereo not given) | inactive
34 | Cc1cccc(C)c1NC(=O)c1ccccc1C(=O)O | inactive
35 | CCCCCCCCCCCCI | inactive
36 | CCCCN(CCCC)CC(O)c1cc(Cl)cc2c1-c1ccc(Cl)cc1/C2=C/c1ccc(Cl)cc1 (stereo not given) | inactive
37 | CC(C)(C)c1ccc(C(=O)CCCN2CCC(OC(c3ccccc3)c3ccccc3)CC2)cc1 | inactive
38 | CCCCCCCCCI | inactive
39 | C[CH2][Ge]([Cl])([CH2]C)[CH2]C | inactive

Target: Cellular tumor antigen p53 (Homo sapiens) (UniProt P04637)
Assay: TOX21_p53_BLA_p4_ratio: Tox21 HCT-116 p53 Agonism Beta-lactamase Assay, Ratio, Phase 4 (AID 2283601)
Procedure, shortened: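 Signal is the blue/green (460nm/530nm) ratio of cleaved versus uncleaved CCF4-AM substrate, read after 2 h substrate loading. Cells were HCT116 carrying the p53-responsive beta-lactamase reporter, dosed 16 h at 37C, 5% CO2; CellTiter-Glo measured in parallel.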

Sequence of Cellular tumor antigen p53 (Homo sapiens) (P04637 whole entry, looked up): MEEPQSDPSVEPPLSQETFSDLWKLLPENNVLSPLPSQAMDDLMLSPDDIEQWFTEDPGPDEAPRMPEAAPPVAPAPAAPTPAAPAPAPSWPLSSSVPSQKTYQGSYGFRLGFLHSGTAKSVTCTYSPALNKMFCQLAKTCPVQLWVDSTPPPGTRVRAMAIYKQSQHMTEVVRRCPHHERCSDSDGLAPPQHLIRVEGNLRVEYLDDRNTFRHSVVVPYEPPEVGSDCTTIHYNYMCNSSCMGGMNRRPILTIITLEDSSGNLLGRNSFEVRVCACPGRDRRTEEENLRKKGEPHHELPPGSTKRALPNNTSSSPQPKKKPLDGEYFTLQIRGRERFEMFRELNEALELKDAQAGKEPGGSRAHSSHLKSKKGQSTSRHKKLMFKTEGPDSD

Row | Compound | outcome
40 | C[Si](NC1CCCCC1)(NC1CCCCC1)NC1CCCCC1 | inactive
41 | CC(C)NNC(=O)c1ccncc1 | inactive
42 | CC(O)C(CO)C(C)O (stereo not given) | inactive
43 | C=C[C@]1(C)C[C@@H](OC(=O)CSC(C)(C)CNC(=O)[C@H](N)C(C)C)[C@]2(C)[C@H](C)CC[C@]3(CCC(=O)[C@H]32)[C@@H](C)[C@@H]1O | inactive
44 | O=C(O)CCCCCCCCCCCBr | inactive
45 | OCCCNc1ccccc1 | inactive
46 | OC(CCN1CCCC1)(c1ccccc1)C1CCCCC1 (stereo not given) | inactive
47 | CN(C/C=C/C#CC(C)(C)C)Cc1cccc2ccccc12 | inactive
48 | O=C[C@H](O)[C@@H](O)[C@@H](O)[C@H](O)CO | inactive
49 | CC/C=C\C/C=C\C/C=C\C/C=C\C/C=C\CCCC(=O)O | inactive
50 | Nc1ccc(N=Nc2ccccc2)c(N)c1 | inactive
51 | COC(=O)c1ccc(C(=O)O)cc1 | inactive
52 | OC(CN1CCC(Cc2ccc(F)cc2)CC1)c1ccc(Cl)cc1 (stereo not given) | inactive
53 | O=C(O)CCCCCC(=O)O | inactive
54 | COc1cc(C)nc(-n2nc(C)cc2OC)n1 | inactive
55 | CCN(CC)c1ccc2c(-c3ccc(S(=O)(=O)O)cc3S(=O)(=O)[O-])c3ccc(=[N+](CC)CC)cc-3oc2c1 | inactive
56 | Cc1cc(C(C)(C)C)c(O)c(C)c1Cn1c(=O)n(Cc2c(C)cc(C(C)(C)C)c(O)c2C)c(=O)n(Cc2c(C)cc(C(C)(C)C)c(O)c2C)c1=O | inactive
57 | Cc1nc2ccccn2c(=O)c1CCN1CCC(C(=O)c2ccc(F)cc2)CC1 | inactive
58 | CO[C@H]1/C=C/O[C@@]2(C)Oc3c(C)c(O)c4c(O)c(c5c(c4c3C2=O)=NC2(CCN(CC(C)C)CC2)N=5)NC(=O)/C(C)=C\C=C\[C@H](C)[C@H](O)[C@@H](C)[C@@H](O)[C@@H](C)[C@H](OC(C)=O)[C@@H]1C | inactive
59 | CCCCCCCCS(=O)(=O)Cl | inactive
60 | CNC(=O)CN(CCN(CCN(CC(=O)[O-])CC(=O)NC)CC(=O)[O-])CC(=O)[O-].O.[Gd+3] | inactive
61 | CN[C@@H]1[C@H](O)[C@H](NC)[C@H]2O[C@@]3(O)C(=O)C[C@@H](C)O[C@H]3O[C@@H]2[C@H]1O | inactive
62 | CC(C)(C(=O)O)c1ccc(C(O)CCCN2CCC(C(O)(c3ccccc3)c3ccccc3)CC2)cc1 (stereo not given) | inactive
63 | Cc1cccc(C)c1NC(=O)c1ccccc1C(=O)O | inactive
64 | CCCCN(CCCC)CC(O)c1cc(Cl)cc2c1-c1ccc(Cl)cc1/C2=C/c1ccc(Cl)cc1 (stereo not given) | inactive
65 | CCCCCCCCCI | inactive
